Assay results: PubChem BioAssay (EPA / NIEHS)
Inconclusive results are not listed. Active and inactive are the calls of the source. How the source made its calls, unless noted: active means hit-call score of the fitted dose curve at least 0.9, where 1 is the maximum; inactive means score below 0.9.

Legend:
[1] = system: SRY-box transcription factor 2 (SOX2) Protein Expression, Deisenroth Lab, SOX2 (gene 6657); assay: CCTE_Deisenroth_DEVTOX-GLR_Endo_SOX2: CCTE's DevTox GLR-Endo Assay Evaluation of SRY-box transcription factor 2 (SOX2) Protein Expression, Deisenroth Lab (AID 2284412; active means hit-call score of the fitted dose curve at least 0.9, where 1 is the maximum)
How it was run: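 Endpoint is percent SOX2-positive cells (SOX2+ count/total cells) minus 0.2% DMSO control, from high-content imaging of fixed, nuclear-stained RUES2-GLR cells. Dosing twice at 24 h intervals over 48 h differentiation, 1 nM–200 uM in 10 points.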

[2] = Tanguay_ZF_120hpf_EDEM: Oregon State University Tanguay Lab 120 Hour Post-fertilization zebrafish Assay for Edema Malformation (AID 2284400)
How it was run: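 Edema recorded as a binary endpoint under brightfield at 120 hpf, excluding embryos that died. Exposure was static, sealed, 28C, from 6 hpf in dechorionated wild-type larvae, final DMSO 0.64%, DMSO as baseline.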

[3] = Tanguay_ZF_120hpf_BRN: Oregon State University Tanguay Lab 120 Hour Post-fertilization zebrafish Assay for Brain Region Malformation (AID 2284402)
How it was run: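 Binary brightfield scoring of brain malformation at 120 hpf in 5D wild-type larvae, chorion removed with pronase at 4 hpf. Static exposure began at 6 hpf, 28C, sealed plates, DMSO 0.64% (vol/vol) as vehicle baseline.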

[4] = Tanguay_ZF_120hpf_ANY: Oregon State University Tanguay Lab 120 Hour Post-fertilization zebrafish Assay for Any Mortality and Malformation (AID 2284404)
How it was run: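 Dechorionated Tropical 5D wild-type embryos, one per well from 6 hpf, static exposure in sealed, dark plates at 28C until 120 hpf, 0.64% DMSO final. Brightfield scoring of mortality and malformations as binary presence/absence, pooling 13 morphology endpoints.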

[5] = CCTE_Padilla_ZF_Score.Craniofacial: CCTE's 144 Hour Post-fertilization zebrafish Assay Score for Craniofacial Malformation, Padilla Lab (AID 2284405)
How it was run: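 Craniofacial defects were scored at 6 dpf by two blinded observers using stereomicroscopy. Exposure of wild-type embryos began at 6–8 hpf in sealed wells of 10% Hanks' solution at 26C, with chemical removed by rinsing at 5 dpf.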

[6] = CCTE_Padilla_ZF_Score.Edema: CCTE's 144 Hour Post-fertilization zebrafish Assay Score for Edema Malformation, Padilla Lab (AID 2284406)
How it was run: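 Edema scored at 6 dpf by two blinded observers under a stereo microscope, in single outbred wild-type larvae exposed from 6-8 hpf in sealed wells (Hanks', 26C, 14:10 h light) and chemical-free after a 5 dpf rinse.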

[7] = CCTE_Padilla_ZF_Score.Spine: CCTE's 144 Hour Post-fertilization zebrafish Assay Score for Spine Malformation, Padilla Lab (AID 2284407)
How it was run: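 Spine malformation scored at 6 dpf by two independent blinded observers under stereomicroscope, after static sealed exposure from 6–8 hpf at 26C in Hanks' solution with rinse on 5 dpf. Positive-direction fit against DMSO control.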

[8] = CCTE_Padilla_ZF_Score.Swim_bladder: CCTE's 144 Hour Post-fertilization zebrafish Assay Score for Swim Bladder Malformation, Padilla Lab (AID 2284408)
How it was run: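 Swim bladder inflation scored at 6 dpf by two blinded observers under a stereo microscope. Exposure ran from 6–8 hpf in sealed wells of 10% Hanks' at 26C, with rinsing at 5 dpf; DMSO served as baseline.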

[9] = CCTE_Padilla_ZF_Score.Position: CCTE's 144 Hour Post-fertilization zebrafish Assay Score for Position, Padilla Lab (AID 2284409)
How it was run: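 Wild-type zebrafish embryos (with chorions) exposed singly from 6–8 hpf in sealed wells of Hanks' solution at 26C, rinsed at 5 dpf. At 6 dpf, blinded assessors scored abnormal water-column position by brightfield stereomicroscopy, relative to DMSO.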

[10] = CCTE_Padilla_ZF_Score.Living: CCTE's 144 Hour Post-fertilization zebrafish Assay Score for Viability, Padilla Lab (AID 2284410);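 further: larval death at 6 dpf judged by absent heartbeat or coagulation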
How it was run: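 Mortality at 6 dpf, judged as absent heartbeat or coagulation by two blinded observers, after sealed static exposure beginning at 6–8 hpf at 26C. Larvae were rinsed free of chemical at 5 dpf, and activity was fitted relative to DMSO.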

NNC(=O)c1ccncc1
outcome [1]: inactive

NC(=O)N1c2ccccc2C=Cc2ccccc21
AC50 [1]: 16.7 µM (active)

OCCC(F)(F)C(F)(F)C(F)(F)C(F)(F)F
outcome [2]: inactive
outcome [3]: inactive
outcome [4]: inactive
outcome [5]: inactive
outcome [6]: inactive
outcome [7]: inactive
outcome [8]: inactive
outcome [9]: inactive
outcome [10]: inactive

O=S(=O)(O)CCC(F)(F)C(F)(F)C(F)(F)C(F)(F)C(F)(F)C(F)(F)F
outcome [2]: inactive
outcome [3]: inactive
outcome [4]: inactive
outcome [5]: inactive
outcome [6]: inactive
outcome [7]: inactive
outcome [8]: inactive
outcome [9]: inactive
outcome [10]: inactive

OC(O)(C(F)C(O)(O)C(F)(F)F)C(F)(F)F
AC50 [2]: 66.9 µM (active)
outcome [3]: inactive
AC50 [4]: 40.5 µM (active)
AC50 [5]: 35.5 µM (active)
AC50 [6]: 31.3 µM (active)
outcome [7]: inactive
AC50 [8]: 32.1 µM (active)
AC50 [9]: 76.9 µM (active)
outcome [10]: inactive

O=C(Cl)C(F)(F)C(F)(F)C(F)(F)C(=O)Cl
outcome [2]: inactive
outcome [3]: inactive
AC50 [4]: 57.6 µM (active)
outcome [5]: inactive
outcome [6]: inactive
outcome [7]: inactive
outcome [8]: inactive
outcome [9]: inactive
outcome [10]: inactive

NCC(F)(F)C(F)(F)C(F)(F)C(F)(F)F
outcome [2]: inactive
outcome [3]: inactive
outcome [4]: inactive
outcome [5]: inactive
outcome [6]: inactive
outcome [7]: inactive
outcome [8]: inactive
outcome [9]: inactive
outcome [10]: inactive

FC(F)=C(F)C(F)(F)C(F)(F)C(F)(F)C(F)(F)C(F)(F)C(F)(F)F
outcome [2]: inactive
outcome [3]: inactive
outcome [4]: inactive
outcome [5]: inactive
outcome [6]: inactive
outcome [7]: inactive
outcome [8]: inactive
outcome [9]: inactive
outcome [10]: inactive

FC(F)(F)C(F)(F)C(F)(F)C(F)(F)C(F)(F)C(F)(F)I
outcome [2]: inactive
outcome [3]: inactive
outcome [4]: inactive
outcome [5]: inactive
outcome [6]: inactive
outcome [7]: inactive
outcome [8]: inactive
outcome [9]: inactive
outcome [10]: inactive

FC(F)C(F)(F)COCC1CO1 (stereo not drawn)
outcome [2]: inactive
outcome [3]: inactive
outcome [4]: inactive
AC50 [5]: 118 µM (active)
AC50 [6]: 29.5 µM (active)
outcome [7]: inactive
AC50 [8]: 32.2 µM (active)
outcome [9]: inactive
outcome [10]: inactive

Nc1ccn([C@@H]2O[C@H](CO)[C@@H](O)[C@@H]2O)c(=O)n1
AC50 [1]: 4.66 µM (active)

C[Si](C)(C)C(F)(F)C(F)(F)C(F)(F)F
outcome [2]: inactive
outcome [3]: inactive
outcome [4]: inactive
outcome [5]: inactive
outcome [6]: inactive
outcome [7]: inactive
outcome [8]: inactive
outcome [9]: inactive
outcome [10]: inactive

FC(F)(F)COC(OCC(F)(F)F)OCC(F)(F)F
outcome [2]: inactive
outcome [3]: inactive
outcome [4]: inactive
outcome [5]: inactive
outcome [6]: inactive
outcome [7]: inactive
outcome [8]: inactive
outcome [9]: inactive
outcome [10]: inactive
